Six compounds from PubChem BioAssay can be followed below.

Experiment [1] is described as follows: viability loss in pontine glioma line – cell-based, JHH-DIPG-1, MIPE4.0, CellTiter-Glo, qHTS, dose response (AID 1347062; cut-off not given, nearly all actives have AC50 up to about 27 µM;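 for AC50: cells exposed to compound for two days before readout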). The following applies: JHH-DIPG-1 viability, CellTiter-Glo ATP luminescence.
Experiment [2] in a line: viability loss in pontine glioma line – cell-based, SU-DIPG-IV, MIPE4.0, CellTiter-Glo, qHTS, dose response (AID 1347063).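 Note: compound exposure lasted 48 hours before the viability readout.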 The following applies: CellTiter-Glo ATP luminescence. On the technique in general: ATP-based viability assays read luminescence as a measure of living cells.
The nature of experiment [3]: growth inhibition of DIPG cells – cell-based, MIPE4.0 library, CellTiter-Glo luminescence, qHTS (AID 1347066).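 Note: cells exposed to compound for 48 hours before readout.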 The following applies: SU-DIPG-VI viability, CellTiter-Glo ATP luminescence.
A short description of experiment [4]: viability loss in pontine glioma line – cell-based, SU-DIPG-XIII, MIPE4.0, CellTiter-Glo, qHTS, dose response (AID 1347061; cut-off not given, nearly all actives have AC50 up to about 37 µM;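 note: cells exposed to compound for 48 hours before readout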). The conditions noted are these: CellTiter-Glo ATP luminescence.
The nature of experiment [5]: viability loss in pontine glioma line – cell-based, SU-DIPG-XXV, MIPE5.0, CellTiter-Glo, qHTS, dose response (AID 1347065; cut-off not given, nearly all actives have AC50 up to about 26 µM;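 note: cells exposed to compound for 48 hours before ATP readout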). The following applies: CellTiter-Glo ATP luminescence.
The nature of experiment [6]: JHH-DIPG-1 glioma cell viability, MIPE5.0 library, CellTiter-Glo luminescence, qHTS (AID 1347067; cut-off not given, nearly all actives have AC50 up to about 26 µM;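 note: cells exposed to compound for 48 hours before readout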). The following applies: JHH-DIPG-1 glioma viability, CellTiter-Glo ATP luminescence.
A short description of experiment [7]: growth inhibition of DIPG cells – cell-based, MIPE5.0 library, qHTS (AID 1347068; cut-off not given, nearly all actives have IC50 up to about 30 µM;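 for IC50: cells exposed to compound for 48 hours before viability readout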). The conditions noted are these: SU-DIPG-XXV viability. A general note: qHTS replaces the single test concentration by a dilution series.
The nature of experiment [8]: viability loss with induced miR-34 in A549 – imaging, A549 dox-inducible miR-34, nuclei and caspase counts, primary screen (AID 1347080;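 active = compounds whose cell count with miR-34 switched on is under 0.7 times the count with it off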). The following applies: A549 miR-34 inducible, Hoechst nuclei count, 48 h.
Experiment [9] is described as follows: MELAS cybrid and Rieske KO viability enhancers – cell-based, MELAS cybrids, Rieske KO mouse fibroblasts, CellTiter-Glo, primary screen (AID 1508586;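 active = mean z-score across replicates of 1.96 or higher in either the MELAS or the Rieske mutant cell line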;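 note: z relative to plate mean and SD of compound and empty wells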). The conditions noted are these: low glucose.
Experiment [10] in a line: viability loss in pontine glioma line – cell-based, SU-DIPG-XIII, MIPE5.0, CellTiter-Glo, qHTS, dose response (AID 1347064; cut-off not given, nearly all actives have AC50 up to about 23 µM). The conditions noted are these: CellTiter-Glo ATP luminescence.

Inconclusive results are not listed. Active and inactive are the calls of the source. Unless noted, no cut-off is given here; in the data, nearly all actives have AC50 up to about 30 µM.

Consider `CC[C@@H]1[C@@H](C)O[C@@](O)([C@@H](C)[C@H](O)[C@H](C)[C@H]2OC(=O)/C=C/C=C/[C@H](C)[C@@H]([C@@H](C)[C@@H](O)[C@H](C)[C@@]3(O)C[C@@H](O[C@H]4C[C@H](O)[C@H](O)[C@H](C)O4)[C@H](CC)[C@@H](C)O3)OC(=O)/C=C/C=C/[C@@H]2C)C[C@H]1O[C@H]1C[C@H](O)[C@H](O)[C@H](C)O1`, for which the concentration at half-maximal activity (AC50) – broadly, the midpoint of the concentration-response curve, whichever way the signal moves – in experiment [1] was 590 nM (active); in experiment [2], 743 nM (active); in experiment [3], 469 nM (active).
In the case of `c1cc2c(cc1[C@H]1OC[C@H]3[C@@H]1CO[C@@H]3c1ccc3c(c1)OCO3)OCO2`, the compound was called inactive in experiment [1] and in experiment [3].
Turning to `C[C@@H]1[C@H](O)[C@@H](C)C=CC=CCCC=CC=CC=CC=C[C@H](O[C@H]2O[C@@H](C)[C@H](O)[C@@H](N)[C@H]2O)CC2O[C@](O)(C[C@@H](O)[C@H](O)CC[C@@H](O)C[C@@H](O)C[C@@H](O)CC(=O)O[C@H]1C)C[C@H](O)[C@H]2C(=O)O`, the compound was called inactive in [4], in experiment [1], in experiment [2] and in experiment [3].
For the compound `CO/C1=C/C(C)=C\[C@@H](C)[C@@H](O)[C@@H](C)C/C(C)=C\C=C/[C@H](OC)[C@@H]([C@@H](C)[C@@H](O)[C@H](C)[C@@]2(O)C[C@@H](O)[C@H](C)[C@@H](C(C)C)O2)OC1=O`, the AC50 in [1] was 11800 nM (active); in experiment [2], 9350 nM (active); in [5], 393 nM (active); in experiment [3], 3720 nM (active); in [6], 9860 nM (active). The 50% inhibitory concentration (IC50) (in general, the midpoint of a concentration-inhibition curve) in experiment [7] was 49.4 nM (active).
Regarding `COc1ccc(CC2NCCc3cc(OC)c(OC)cc32)cc1OC` (stereo not given), the outcome in [4], in experiment [2] and in experiment [3] was inactive. The fold change was 0.988 (inactive) in experiment [8] (stronger effect = lower value, cell number ratio, induced over uninduced) and 0.746 in [8] (measured here: relative caspase fold change +Dox/-Dox). The cell count in [8] (measured here: total cells with miR-34 induction, stronger effect = lower value) turned out to be 9220; in experiment [8] (measured here: total cells without miR-34 induction), 9330. Further, the z-score in experiment [9] (MELAS cybrid survival, CellTiter-Glo 48 h, stronger effect = higher value) was -0.321 (inactive); in experiment [9] (Rieske KO mouse fibroblast survival, CellTiter-Glo 72 h), 0.618.
Regarding `CCOC(=O)c1c(/C(C#N)=C\N)c2ccc(Cl)c(Cl)c2n1C`, the compound was called inactive in experiment [4], in experiment [1], in [10], in experiment [3], in experiment [6] and in [7].
